Screening data: PubChem, Center for Chemical Genomics, University of Michigan
The full list was thinned out, with hits kept by preference.
Dicer processing = inhibitors of human Dicer processing of pre-microRNA; 6% of 47,000 active; cat-ELCCA pre-miR-21 Dicer processing, chemiluminescence; stronger effect = higher value; z-score at 25 µM; Q9UPY3; in the data active = z-score above about 3, passing the limit was not always enough;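 note: higher signal means more uncleaved substrate so more Dicer inhibition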
Target sequence (Q9UPY3 whole entry, looked up): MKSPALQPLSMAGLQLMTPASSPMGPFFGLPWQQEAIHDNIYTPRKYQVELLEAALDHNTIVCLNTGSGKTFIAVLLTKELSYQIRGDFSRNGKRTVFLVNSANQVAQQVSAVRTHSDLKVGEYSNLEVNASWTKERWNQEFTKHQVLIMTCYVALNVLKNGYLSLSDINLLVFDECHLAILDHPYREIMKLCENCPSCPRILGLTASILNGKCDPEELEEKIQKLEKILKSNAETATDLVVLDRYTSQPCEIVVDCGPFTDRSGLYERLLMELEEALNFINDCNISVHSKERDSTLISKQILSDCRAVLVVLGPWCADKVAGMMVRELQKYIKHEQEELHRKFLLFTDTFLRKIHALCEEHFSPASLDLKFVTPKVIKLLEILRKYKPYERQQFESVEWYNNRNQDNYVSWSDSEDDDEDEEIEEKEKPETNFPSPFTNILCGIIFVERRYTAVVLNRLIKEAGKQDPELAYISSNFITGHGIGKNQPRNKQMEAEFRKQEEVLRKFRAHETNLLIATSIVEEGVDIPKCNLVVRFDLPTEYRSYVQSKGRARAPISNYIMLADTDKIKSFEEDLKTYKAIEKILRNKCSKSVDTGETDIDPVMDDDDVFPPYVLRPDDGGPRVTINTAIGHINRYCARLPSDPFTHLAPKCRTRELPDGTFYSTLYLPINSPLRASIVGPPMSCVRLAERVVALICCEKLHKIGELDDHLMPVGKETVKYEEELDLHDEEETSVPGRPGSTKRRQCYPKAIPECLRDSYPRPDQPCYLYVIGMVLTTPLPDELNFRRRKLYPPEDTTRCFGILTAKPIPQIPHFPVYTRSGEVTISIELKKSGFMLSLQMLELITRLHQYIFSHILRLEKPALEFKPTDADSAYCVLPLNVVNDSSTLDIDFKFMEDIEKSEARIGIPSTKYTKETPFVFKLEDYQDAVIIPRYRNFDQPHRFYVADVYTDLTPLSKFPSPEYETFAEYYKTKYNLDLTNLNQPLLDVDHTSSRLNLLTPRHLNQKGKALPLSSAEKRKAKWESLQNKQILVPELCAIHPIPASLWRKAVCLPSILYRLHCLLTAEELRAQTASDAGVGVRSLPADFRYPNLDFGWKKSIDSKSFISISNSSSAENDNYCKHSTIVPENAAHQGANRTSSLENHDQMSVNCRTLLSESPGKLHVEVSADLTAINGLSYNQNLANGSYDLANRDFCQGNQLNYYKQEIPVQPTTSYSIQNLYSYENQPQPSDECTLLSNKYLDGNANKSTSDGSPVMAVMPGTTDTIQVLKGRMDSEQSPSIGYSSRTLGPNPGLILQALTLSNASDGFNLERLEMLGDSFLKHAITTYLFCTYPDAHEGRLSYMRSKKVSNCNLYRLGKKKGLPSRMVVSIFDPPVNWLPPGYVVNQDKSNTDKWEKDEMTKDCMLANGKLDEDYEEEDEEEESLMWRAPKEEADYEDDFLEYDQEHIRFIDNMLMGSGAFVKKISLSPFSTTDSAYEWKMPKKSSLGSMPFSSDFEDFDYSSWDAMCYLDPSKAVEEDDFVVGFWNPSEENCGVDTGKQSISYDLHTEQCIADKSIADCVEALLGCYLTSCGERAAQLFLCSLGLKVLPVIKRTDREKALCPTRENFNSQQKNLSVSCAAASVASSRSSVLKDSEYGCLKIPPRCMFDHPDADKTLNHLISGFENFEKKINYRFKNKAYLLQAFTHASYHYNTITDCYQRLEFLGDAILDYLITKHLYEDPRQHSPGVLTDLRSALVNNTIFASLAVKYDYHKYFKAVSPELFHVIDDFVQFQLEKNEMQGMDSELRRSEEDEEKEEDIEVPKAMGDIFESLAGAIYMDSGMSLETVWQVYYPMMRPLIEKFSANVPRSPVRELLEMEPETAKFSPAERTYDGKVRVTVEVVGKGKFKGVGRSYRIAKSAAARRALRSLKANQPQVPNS
Numbers stand for hits; – = inactive.

SMILES	Dicer processing
Clc1ccc(CN2CCN(Cc3ccco3)CC2)cc1	–
COCc1cc(N2CCCCC2)nc(-c2csc(C)n2)n1	–
O=C1/C(=C/c2ccc(-c3cc(C(F)(F)F)cc(C(F)(F)F)c3)o2)Cc2ccccc21	–
C=CCOC(=O)C1=C(C)NC2=C(C(=O)CCC2)C1c1cc(OC)c(OC)cc1Br (centres undefined)	–
CCOc1ccc(-c2cnc(NCc3cc(Cl)ccc3O)n2C)cc1	–
O=[N+]([O-])c1ccc(OCc2ccccc2)cc1/C=C\N1CCCC1	3
CCc1ccc(-n2nnnc2/C=C/N(C)C)cc1	–
Nc1cc(=O)n(Cc2ccccc2F)c(=O)n1-c1ccccc1C(F)(F)F	–
O=C(O)c1ccc(COc2cccc(Cl)c2)o1	–
O=C1CCC(c2ccc(Cl)cc2)=NN1	–
CCOC(=O)C1=C(c2ccccc2)N=C2SCC(=O)N2C1c1ccc(OC)cc1 (centres undefined)	–
c1cn(CCCNc2ncnc3ccsc23)cn1	–
COc1ccc2c(c1)C(=O)N(c1ccc(C)cc1)C(=O)C2	–
CCOC(=O)c1c(NC(=O)CN2CCc3ccccc32)sc2c1CCN(C(=O)OCC)C2	–
O=c1nc(-c2ccc(Cl)cc2)oc2ccccc12	–
Nc1nc2c(C(=O)N3CCOCC3)nnn2c2ccccc12	–
CC1(C)CC(=O)C=C(SCCS(=O)(=O)c2ccc(Cl)cc2)S1	–
c1ccc(-c2nc3c4ccccc4ccn3c2CN2CCOCC2)cc1	–
O=C1CC(Cc2ccc(Cl)cc2)C(=O)N1Cc1ccccc1 (centres undefined)	3.3
CN(C)c1ccc(/C=C(\C#N)c2ccc([N+](=O)[O-])cc2)cc1[N+](=O)[O-]	–
O=C(O)CNc1ncnc2ccccc12	3.6
COc1ccc(NC(=O)Nc2nnc(-c3ccncc3)s2)cc1	4.18
COc1ccc(OC2C(=O)N(Cc3ccc(F)cc3)C2c2ccc3c(c2)OCO3)cc1 (centres undefined)	3.6
Cn1cnnc1SCCC(=O)Nc1ccccc1	–
Cc1cc(NC(=O)c2cc3c(s2)-c2ccccc2CC3)ccc1Br	–
SMILES	Dicer processing
O=C(O)c1cccnc1	–
COc1cc(C2c3c(oc4ccc(Cl)cc4c3=O)C(=O)N2Cc2ccccc2Cl)ccc1O (centres undefined)	–
O=C(Nc1ccccc1)Nc1cccc(NC(=O)Nc2ccccc2)c1F	–
O=C(NNc1nc(-c2cccc([N+](=O)[O-])c2)cs1)c1ccccc1Cl	–
CNc1nc(C(N)=O)nc(N2CCOCC2)n1	–
COc1ccc(OC)c(N2C(=O)c3cccc4cccc(c34)C2=O)c1	5.7
Cc1ccc(S(=O)(=O)Nc2cc(Cl)c3oc(=O)sc3c2)cc1	11
Cc1ccc(N2C(=O)CC(SCC(=O)Nc3cc(C(F)(F)F)cc(C(F)(F)F)c3)C2=O)cc1[N+](=O)[O-] (centres undefined)	–
CCOC(=O)c1cc2c(N)c(C(=O)OCC)sc2nc1C(F)(F)F	–
C#CCSC1=N/C(=C/N(C)C)C(=O)N1	–
CCOC(=O)/C(C#N)=C/Nc1ncc(C(F)(F)F)cc1Cl	–
CCOc1c(N2CC(C)OC(C)C2)c(=O)c1=O (centres undefined)	6
CCCOC(=O)C1=C(C)NC2=C(C(=O)CC(C)(C)C2)C1c1cc(Br)c(O)c(OC)c1 (centres undefined)	–
Clc1ccc(/C=N/Nc2ncnc3c2cnn3-c2ccccc2)cc1	–
COc1ccc(-c2cc(-c3ccccc3)nc(NS(=O)(=O)c3ccc(N)cc3)n2)cc1	–
Cc1cc(C)c(C#N)c(N2CCN(c3ccccc3)CC2)n1	3.24
CN1C(=O)C2(/C(=C(/O)c3ccc(F)cc3)C(=O)C(=O)N2CCCN2CCOCC2)c2ccccc21 (centres undefined)	–
Cn1c2c(c3ccccc31)/C(=N/O)CCC2	3.9
CCCN1C(=O)C2(/C(=C(/O)c3ccc(OCC)cc3)C(=O)C(=O)N2CCN(C)C)c2ccccc21 (centres undefined)	–
O=C(c1cccnc1)N1CCN(C(=O)c2ccco2)CC1	4.7
O=C(NCc1ccccn1)C1c2ccccc2Oc2ccccc21	3.1
Cc1ccc(S(=O)(=O)N2CCN(CC(=O)Nc3cc(-c4ccccc4)sc3C(N)=O)CC2)cc1	–
O=c1[nH]c(=S)[nH]c(O)c1/C=C/N=Nc1ccccc1	–
C/C(=N\NC1=NCCN1)c1ccc(Br)cc1	–
CC1(O)CC(c2ccccc2)SC(c2ccccc2)C1 (centres undefined)	–
SMILES	Dicer processing
Cc1cc(C)cc(NS(=O)(=O)c2ccc3[nH]c(=O)[nH]c3c2)c1	–
COC(=O)c1ccc(Cn2c(C)cc(C)[n+]2C)o1	–
CCSc1nnc2[nH]c(=O)cc(N)n12	–
COc1ccc(-c2c(C(F)(F)F)oc3cc(OC(=O)c4ccncc4)ccc3c2=O)cc1OC	–
O=S(=O)(c1ccc2c(c1)OCCO2)N1CCN(Cc2ccc3c(c2)OCO3)CC1	–
O=C(/C(=C\N1CCCC1)c1nnnn1-c1ccccc1)c1ccccc1	–
Nc1ccc(CC2C(=O)Nc3ccccc32)cc1 (centres undefined)	–
CCN(CCS(=O)(=O)c1ccccc1)S(=O)(=O)c1ccc(Cl)cc1	–
